{"source": "PubChem BioAssay (EPA / NIEHS)", "note": "The source made the active and inactive calls. The calls were made as follows: active = hit-call score of the fitted dose curve at least 0.9, where 1 is the maximum; inactive = score below 0.9.", "data": [{"assay": "ATG_Oct_MLP_CIS: Attagene CIS-FACTORIAL HepG2 Assay for human Octamer-Binding Transcription Factor (Oct) (AID 2282993)", "details": "HepG2 Attagene cis-factorial Oct reporter, mRNA; actives raise or lower the signal", "method": "ATG_CIS is a cell-based, multiplexed-readout assay that uses HepG2, a human liver cell line, with measurements taken at 24 hours after chemical dosing in a 24-well plate.ATG_Oct_MLP_CIS is one of 52 assay component(s) measured or calculated from the ATG_CIS assay. It is designed to make measurements of mRNA induction, a form of inducible reporter, as detected with fluorescence intensity signals by Reverse transcription polymerase chain reaction (RT-PCR) and Capillary electrophoresis technology.Data from the assay component ATG_Oct_MLP_CIS was analyzed into 1 assay endpoint. This assay endpoint, ATG_Oct_MLP_CIS, was analyzed with bidirectional fitting relative to DMSO as the negative control and baseline of activity. Using a type of inducible reporter, measures of mRNA for gain or loss-of-signal activity can be used to understand the reporter gene at the transcription factor-level as they relate to the gene POU2F1. Furthermore, this assay endpoint can be referred to as a primary readout, because this assay has produced multiple assay endpoints where this one serves a reporter gene function. To generalize the intended target to other relatable targets, this assay endpoint is annotated to the dna binding intended target family, where the subfamily is POU domain protein.\nHuman liver HepG2 cells are transiently transfected with multiple reporter transcription units (MRTUs) in 6-well plates using FuGene 6 reagent (Roche; 3 ml FuGene/1 mg DNA). The MRTU constructs are regulated by a cis-regulating element (promoter). […] A major difference between the CIS and TRANS system is that in CIS activities of endogenous TFs are measured, whereas the TRANS assay evaluates changes in activities of exogenous, chimeric NR-Gal4 proteins. […] At the end of 24 hour incubation, total RNA was isolated using TriZol reagent (Invitrogen). The isolated RNA is then reverse-transcribed using oligo(dT) primer and Mo-MLV reverse transcriptase (Invitrogen) with DNAse I (Ambion) treatment for 30 min. The one-tenth of the produced cDNA was amplified by PCR using Taq DNA polymerase (Invitrogen) and two reporter sequence-specific primers. The PCR products were fluorescently labeled by primer extension with 6-arboxyfluorescein (6-FAM) 5'-labeled reporter sequence-specific primer (2 min at 95 C, 20 s at 68 C and 10 min at 72 C) and these products were digested with 5U of HpaI (New England Biolabs) for 2h at 37 C. The fragments were purified using Qiaquick PCR columns (Qiagen), analyzed on an ABI 3130xL genetic analyzer (Applied Biosystems) with peak positions identified by using a set of X-rhodamine (ROX)-labeled MapMarker1000 molecular weight standards (BioVentures). The raw capillary electrophoresis data was processed using Attagraph software (Attagene).", "values": [{"smiles": "Clc1cccnc1", "outcome": "inactive"}, {"smiles": "O=C(Oc1ccccc1)c1ccccc1C(=O)Oc1ccccc1", "outcome": "inactive"}, {"smiles": "CCCCCCOc1ccc(N)cc1", "outcome": "inactive"}, {"smiles": "Nc1ccnc(=O)[nH]1", "outcome": "inactive"}, {"smiles": "CCCCCCCCCC[N+](C)(CCCCCCCCCC)CCC[Si](OC)(OC)OC", "outcome": "inactive"}, {"smiles": "CC(Cl)COP(=O)(OCC(C)Cl)OCC(C)Cl", "note": "(stereo not given)", "outcome": "inactive"}, {"smiles": "N#CC1(N)CCCCC1", "outcome": "inactive"}, {"smiles": "Cc1cccc(C(C)(C)C)c1O", "outcome": "inactive"}, {"smiles": "COC(OC)(C(=O)c1ccccc1)c1ccccc1", "outcome": "inactive"}, {"smiles": "CC(=O)OC1CCCCC1C(C)(C)C", "note": "(stereo not given)", "outcome": "inactive"}, {"smiles": "CCN1CN(CC)CN(CC)C1", "AC50": "159 µM (active)"}, {"smiles": "CC=C(C)C(C)=O", "outcome": "inactive"}, {"smiles": "CCCC=C(C=O)CC", "outcome": "inactive"}, {"smiles": "COc1cc(C)ccc1O", "outcome": "inactive"}, {"smiles": "CCCCCCCO", "outcome": "inactive"}, {"smiles": "CCOC(=O)C1=NOC(c2ccccc2)(c2ccccc2)C1", "outcome": "inactive"}, {"smiles": "COc1nccnc1CC(C)C", "outcome": "inactive"}, {"smiles": "CC(=O)OCc1ccccc1", "outcome": "inactive"}, {"smiles": "CC(C)OC(=O)c1ccccc1", "outcome": "inactive"}, {"smiles": "CCCCCCCOC(=O)c1ccc(O)cc1", "AC50": "46 µM (active)"}, {"smiles": "CC(C)(CO)COC(=O)C(C)(C)CO", "outcome": "inactive"}, {"smiles": "CCCCOCCOCCOC(C)=O", "outcome": "inactive"}, {"smiles": "COC(C=C(C)CCC=C(C)C)OC", "outcome": "inactive"}, {"smiles": "O=C1CCCCCCCCCCC1", "outcome": "inactive"}, {"smiles": "c1ccc(-c2nc3ccccc3[nH]2)cc1", "outcome": "inactive"}, {"smiles": "Nc1cccc(N)n1", "outcome": "inactive"}, {"smiles": "CCOB(OCC)OCC", "outcome": "inactive"}, {"smiles": "CCc1occc(=O)c1O", "outcome": "inactive"}, {"smiles": "C=C(C)C1CC=C(C)C(OC(C)=O)C1", "note": "(stereo not given)", "outcome": "inactive"}, {"smiles": "CCCCC/C=C\\C/C=C\\CCCCCCCC(=O)O", "outcome": "inactive"}, {"smiles": "c1ccc2c(c1)[nH]c1ccccc12", "outcome": "inactive"}, {"smiles": "O=S(=O)(O)c1ccc(N=Nc2c(O)ccc3ccccc23)cc1", "outcome": "inactive"}, {"smiles": "C[Si]1(C)O[Si](C)(C)O[Si](C)(C)O[Si](C)(C)O[Si](C)(C)O1", "outcome": "inactive"}, {"smiles": "Cc1c(C(=O)c2c[nH]n(C)c2=O)ccc(S(C)(=O)=O)c1C1=NOCC1", "outcome": "inactive"}, {"smiles": "C=CC(=O)NC(C)(C)C", "outcome": "inactive"}, {"smiles": "CCN1CCCC1=O", "outcome": "inactive"}, {"smiles": "CC(=O)OC(C)c1ccccc1", "note": "(stereo not given)", "outcome": "inactive"}, {"smiles": "CCCCOCCOC(=O)COc1ccc(Cl)cc1Cl", "outcome": "inactive"}, {"smiles": "C=C[Si](OCCOC)(OCCOC)OCCOC", "outcome": "inactive"}, {"smiles": "CC(C)(C)NC(=O)[C@H]1CC[C@H]2[C@@H]3CC[C@H]4NC(=O)C=C[C@]4(C)[C@H]3CC[C@]12C", "outcome": "inactive"}]}]}
